Drawing on PubChem BioAssay AID504847 (National Center for Advancing Translational Sciences (NCATS), 2011), this text covers max response, negative = inhibition and Potency for 84 compounds.

Among all 400,000 compounds or so, about 3,700 (0.93%) were called active. Another 3% or so got no clear call; they are omitted. The full list was thinned out, with actives kept by preference. Values without a mark were called inactive. Calls come from the whole dose curve; as a rule, active = well fitted inhibition curve with a large enough effect; inconclusive = small, poorly fitted or top-dose-only effect, or another doubt; inactive = no such curve, though single readings can be large or run the other way.
% is set by controls: 0 for no effect and ±100 for the full control effect; potency is the fitted concentration of half-maximal effect.

Sequence of Vitamin D3 receptor (Homo sapiens) (P11473 whole entry, looked up): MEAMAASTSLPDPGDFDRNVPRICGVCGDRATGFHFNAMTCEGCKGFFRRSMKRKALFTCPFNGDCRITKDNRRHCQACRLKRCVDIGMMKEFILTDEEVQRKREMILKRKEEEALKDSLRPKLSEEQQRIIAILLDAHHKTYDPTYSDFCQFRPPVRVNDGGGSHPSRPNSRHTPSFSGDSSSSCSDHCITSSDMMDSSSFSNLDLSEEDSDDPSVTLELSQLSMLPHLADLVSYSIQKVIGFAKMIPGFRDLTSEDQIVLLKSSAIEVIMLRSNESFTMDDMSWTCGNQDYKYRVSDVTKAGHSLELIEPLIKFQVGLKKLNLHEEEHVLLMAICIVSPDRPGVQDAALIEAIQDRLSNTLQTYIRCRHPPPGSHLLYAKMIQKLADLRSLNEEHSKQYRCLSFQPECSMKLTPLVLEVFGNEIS

This assay addresses Vitamin D3 receptor (Homo sapiens) (UniProt P11473). Nature of the assay: Inhibitors of the vitamin D receptor (VDR): qHTS. The following applies: VDR-SRC2-3 peptide fluorescence polarization, 2 h; max response, negative = inhibition: active compounds read low. The method, boiled down:
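Measured by FP: displacement of SRC2-3 coactivator peptide from VDR by library compounds, following a two-hour ambient incubation.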
Take `CCN1C(=O)c2ccccc2S(=O)c2ccc(C(=O)NCc3ccc(F)cc3)cc21` (centres undefined): the max response, negative = inhibition was -17%. `CCOC(=O)C1C/C(=C\C(C)=O)c2cccc(C(F)(F)F)c2O1` (centres undefined): the max response, negative = inhibition was -3.65%. Turning to `O=S(=O)(Nc1cccc2cccnc12)c1cccc2cccnc12`, the max response, negative = inhibition was -4.84%. On to `COc1cc(OC)c(C(=O)Nc2ccc(N(C)C)cc2)cc1OC`, for which the max response, negative = inhibition was -2.21%. Consider `O=C(c1cccc(F)c1)N1CCC2(CCCN(Cc3ccncc3)C2)CC1`, for which the max response, negative = inhibition was -10.4%.

For `COc1ccc(NC(=O)c2ccco2)cc1NC(=O)COc1ccc(C)c(C)c1`, the max response, negative = inhibition was 5.81%. The same measure, in the same setting: for `COc1ccc(CCN2C(=O)C(C)=C(C)C2=O)cc1OC` the value was -14.3%. Take `CCOc1ccc(N(Cc2ccccc2)C(=O)c2nc(S(C)(=O)=O)ncc2Cl)cc1`: the Potency was 12.6 µM (active). In the case of `CN(C)c1ccc(/C=N/NC(=O)C(O)c2ccc(Br)cc2)cc1` (centres undefined), the max response, negative = inhibition is 5.61%. Regarding `CC(C)n1cnc2c(NCc3ccccc3)cc(OCC3CCN(C)CC3)cc21`, the Potency is 50.1 µM (active). Consider `CCOC(=O)c1ccc(NC(=O)c2c(NCc3cccs3)sc3c2CCCC3)cc1`, for which the max response, negative = inhibition was -5.89%. `Cc1ccc(-n2cnc3cc(C(=O)NCCC4=CCCCC4)ccc32)cc1Cl`: the max response, negative = inhibition was -3.42%. On to `CC1CC(C)CN(c2oc(-c3ccc(OCc4ccc(Cl)cc4)cc3)nc2C#N)C1` (centres undefined), for which the max response, negative = inhibition is -6.19%. Consider `Cc1cccc(C(=O)Nc2ccc(C(=O)/C=C/c3cccs3)cc2)c1`, for which the max response, negative = inhibition is 5.44%.

With `C=CCOC(=O)C(=C)C`, the max response, negative = inhibition was 10.1%.

On to `COc1ccccc1-c1nc(N2CCN(C)CC2)c2ccccc2n1`, for which the max response, negative = inhibition was -9.82%.

Consider `Cc1ccc(CSCC2Nc3ccc(C(=O)N4CCN(c5ccc(F)cc5)CC4)cc3NC2=O)cc1` (centres undefined), for which the Potency is 79.4 µM (active). As for `COc1cccc(N2CCN(S(=O)(=O)c3ccc4c(c3)CCCN4C(C)=O)CC2)c1`, the max response, negative = inhibition is 4.58%. Turning to `CCOc1ccc(N(C)S(=O)(=O)c2cc(-c3cnc(C)o3)ccc2OC)cc1`, the max response, negative = inhibition is -2.82%. The same measure, in the same setting: for `Nc1ncnc2c1c(I)cn2[C@@H]1C[C@H](N)[C@@H](O)[C@H]1O` the value was -8.19%; for `Cc1ccc(-c2nc3cccc(C)n3c2Nc2ccc3c(c2)OCCO3)cc1`, -25.9%. `COc1cc(OC)c(NC(=O)Cc2ccc(-n3c(C)nc4cccnc43)cc2)cc1Cl`: the max response, negative = inhibition was 1.5%. The same measure, in the same setting: the figure for `CN(C)c1cccc(C(=O)Nc2nc3ccc(S(=O)(=O)NC(C)(C)C)cc3s2)c1` is 8.63%; for `CCC(Sc1nnc(-c2ccc(OC)cc2)c(-c2ccc(OC)cc2)n1)C(=O)NC1CCCCC1` (centres undefined) it is 11.6%. With `CC(C)(C)c1nnc(NC(=O)C2c3ccccc3Oc3ccccc32)s1`, the Potency is 35.5 µM (active). `Cc1cccc(Oc2c([N+](=O)[O-])c(=O)n(C)c3ccccc23)c1`: the Potency is 39.8 µM (active).

For `CCc1ccccc1NC(=O)Cn1c(=O)n(CC2CCC(C(=O)NCCc3ccccc3)CC2)c(=O)c2ccccc21` (centres undefined), the max response, negative = inhibition was -18.5%. For `O=C1/C(=C\c2ccc([N+](=O)[O-])cc2)CS(=O)(=O)C/C1=C/c1ccc([N+](=O)[O-])cc1`, the Potency is 39.8 µM (active). `OCCN1CCN(CC/C=C2\c3ccccc3Sc3ccc(C(F)(F)F)cc32)CC1`: the max response, negative = inhibition is -15.9%.

Regarding `Cc1cc(C)cc(NS(=O)(=O)c2cc3c(cc2C)NC(=O)CO3)c1`, the max response, negative = inhibition was -6.49%. In the case of `CCOc1ccc(N(Cc2ccccc2)C(=O)c2nc(SCC)ncc2Cl)cc1`, the max response, negative = inhibition is 3.07%. For the compound `COc1ccc(Cc2nc3ccc(C(=O)NCc4ccc(OC)cc4OC)cc3o2)cc1`, the max response, negative = inhibition is 0.0782%.

For the compound `CO[C@@]12[C@@H](COC(N)=O)C3=C(C(=O)C(C)=C(N)C3=O)N1C[C@@H]1N[C@@H]12`, the max response, negative = inhibition is 1.74%. As to `C[C@@H]1O[C@@H](OC[C@H]2O[C@@H](Oc3c(-c4cccc(O)c4O)oc4cc(O)cc(O)c4c3=O)[C@H](O)[C@@H](O)[C@@H]2O)[C@H](O)[C@H](O)[C@H]1O`, the max response, negative = inhibition was 2.29%.

As for `COc1cc(C(=O)N(Cc2ccc(C(C)C)cc2)C2CCS(=O)(=O)C2)cc(OC)c1OC` (centres undefined), the max response, negative = inhibition was -4.09%. For `NCCCNCCCCN(CCCN)/[N+]([O-])=N/O`, the max response, negative = inhibition is 8.85%. `CCOc1ccc(NC(=O)c2ncoc2-c2ccco2)cc1`: the max response, negative = inhibition was 3.68%. `CCOC(=O)NNc1cc(C(F)(F)F)ccn1`: the max response, negative = inhibition was -1.56%. On the same count and under the same terms, for `COc1cccc(NC(=O)CSC2=Nc3ccccc3C3=NC(CC(=O)NC4CCCCC4)C(=O)N23)c1` (centres undefined) the value was 1.75%. As for `COc1cc(C(=S)NCc2ccccc2)cc(Br)c1O`, the Potency is 50.1 µM (active).

For `Cc1ccc2nc(/C(C#N)=C/c3ccc(-c4ccc(C(=O)OC(C)C)cc4)o3)[nH]c2c1`, the max response, negative = inhibition is -0.457%. For `COc1ccc(OCc2n[nH]c(=S)n2N)cc1`, the Potency is 35.5 µM (active). As for `Cc1cccc(OCCCC(=O)Nc2sc3c(c2C(N)=O)CCC(C)C3)c1` (centres undefined), the max response, negative = inhibition was 0.722%. On to `COc1ccc(-c2cc(=O)oc3cc(OCC(=O)N[C@@H](Cc4c[nH]c5ccccc45)C(=O)O)ccc23)cc1`, for which the max response, negative = inhibition was -24.6%. On the same count and under the same terms, for `COc1cc(C(=O)NCCS(=O)(=O)N2CCN(c3ccccc3)CC2)cc(OC)c1OC` the value was 22.4%. For `CC1(C)O[C@@H]2C[C@@H]3[C@H]4C[C@@H](F)C5=CC(=O)C=C[C@]5(C)[C@@]4(F)[C@@H](O)C[C@]3(C)[C@]2(C(=O)CO)O1`, the max response, negative = inhibition was 1.68%. Take `COc1cccc2c1cc1c(=O)n(CC(=O)N3CCN(c4cccc(Cl)c4)CC3)nc(C)n12`: the max response, negative = inhibition is -15.1%.

`COc1ccc(C2Nc3ccc(NC(=O)COC(C)=O)cc3C(=O)N2Cc2ccccc2)cc1COc1ccc(NC(C)=O)cc1` (centres undefined): the max response, negative = inhibition was -2.53%. With `O=C(c1cccnc1)N(c1cc2sc(=O)oc2c2ccccc12)S(=O)(=O)c1ccccc1`, the Potency is 25.1 µM (active). For `O=S(=O)(c1cccc(C(F)(F)F)c1)N1CCN(c2nc(-c3cccs3)nc3ccccc23)CC1`, the max response, negative = inhibition was 3.96%.

With `CC(=O)Oc1ccc(N(C(C)=O)S(=O)(=O)c2ccc3ccccc3c2)cc1Br`, the max response, negative = inhibition is 7.52%. Turning to `COc1ccc(C(=O)CSc2c(C(C)C)cnc3c2c(=O)n(C)c(=O)n3C)cc1`, the max response, negative = inhibition was -4.32%. For `c1ccc2c(CNn3cnnc3)cccc2c1`, the max response, negative = inhibition is -17.7%. For `CCOc1ccc(CNC(=O)c2cc(=O)[nH]c3ccc(S(=O)(=O)N4CCCCC4)cc23)cc1`, the max response, negative = inhibition was 6.6%. Still for that read-out and setting: the figure for `CC(=O)/C(C)=N\O` is -2.4%. As for `CCOc1ccc2nc(N3CCCC(C(=O)Nc4cc(C)ccc4C)C3)sc2c1` (centres undefined), the max response, negative = inhibition is 5.91%. Same read-out and setting: for `Clc1cccc(-n2ncc3c(NCCc4ccccc4)ncnc32)c1` the value was 2.94%; for `CCNc1ncc2ncc(=O)n(CCc3ccccc3)c2n1`, -21%.

As for `COc1ccc(NC(=O)c2sc3nc[nH]c(=O)c3c2C)cc1`, the max response, negative = inhibition was 6.76%.

Take `O=C(C1CCCN(S(=O)(=O)c2cccc3nonc23)C1)N1CCN(c2ccccc2F)CC1` (centres undefined): the max response, negative = inhibition was -15.4%. For the compound `CCN(CC)S(=O)(=O)c1ccc2c(c1)nc(CN(C)C(=O)Nc1ccc(Cl)cc1)n2C`, the max response, negative = inhibition was 11%.

On to `O=C(O)c1ccccc1CSc1nc2ccccc2s1`, for which the Potency is 89.1 µM (active).

Take `CC(=O)N(C1=C(Cl)C(=O)c2ccccc2C1=O)c1ccc(C(=O)O)cc1`: the Potency was 7.08 µM (active). Consider `O=C(C1CCC(Cn2c(=O)c3sccc3n(Cc3ccccc3F)c2=O)CC1)N1CCCCC1` (centres undefined), for which the max response, negative = inhibition is 8.9%. Regarding `COc1ccc(NC(=O)c2cc3cc(C)ccc3n2C)cc1`, the max response, negative = inhibition was 8.19%. In the case of `Cc1cccc(C(CC(=O)NCC2(c3ccccc3)CCCC2)c2ccccc2)c1O` (centres undefined), the max response, negative = inhibition was -3.18%. Still for that read-out and setting: for `COC(=O)c1ccc(Cn2c(SCC(=O)N(C)c3ccccc3)nc3ccccc32)cc1` the value was 14.3%. Regarding `CSc1ccccc1C(=O)NCc1ccccc1`, the max response, negative = inhibition was 10.4%. In the case of `CC1CCN(c2nc3ccc(C(=O)N4CCN(c5ccccc5)CC4)cc3s2)CC1`, the max response, negative = inhibition was 19.1%.

Regarding `O=C(Nc1ccccc1Cl)/C(Cl)=C(\Cl)S(=O)c1ccccc1` (centres undefined), the Potency is 3.98 µM (active). With `O=C(/C=C(O)/C=C/c1ccc(O)cc1)/C=C/c1ccc(O)cc1`, the max response, negative = inhibition was -24.8%. As to `CCCS(=O)(=O)N1CCC(CCOc2ccccc2)(C(=O)OCC)CC1`, the max response, negative = inhibition is -9.73%. Regarding `Cc1ccc(N2CC(c3nnc(Cc4ccccc4Cl)o3)CC2=O)cc1` (centres undefined), the max response, negative = inhibition was 0.444%. Take `CC(C)c1ccc(C2C(C#N)=C(N)Oc3c2oc(CO)cc3=O)cc1` (centres undefined): the max response, negative = inhibition is -3.81%.

As for `COc1ccc(N=C2C=CC(=O)O2)cc1`, the Potency was 79.4 µM (active). As for `Cc1ccc(C2=C/C(=C\c3cccnc3)C(=O)O2)cc1`, the max response, negative = inhibition was -0.781%.

On to `Cc1ccc(/C=N/NC(=O)CSc2nc3ccccc3o2)cc1`, for which the Potency is 79.4 µM (active). Turning to `COc1ccc(CS(=O)/C(Cl)=C(/Cl)C(=O)Nc2ccc(OC)nc2)cc1` (centres undefined), the Potency is 20 µM (active). With `O=C1C(c2ccccn2)=[N+]([O-])c2ccccc21`, the Potency was 12.6 µM (active). Turning to `CCCCn1c(=O)c2oc3ccccc3c2n(CC(=O)Nc2ccccc2OC)c1=O`, the max response, negative = inhibition is 4.96%.

On to `Cc1ccc(NC(=O)CSc2nc3c([nH]c4ccccc43)c(=O)n2-c2ccccc2)c(C)c1`, for which the max response, negative = inhibition is 3.26%. For `COc1ccc(C2C(=O)N(C3CCCCC3)CC(=O)N2Cc2ccccc2Cl)cc1OC` (centres undefined), the max response, negative = inhibition is 5.49%.

Take `Cc1cccc(N2CCN(C(=O)CCn3c(=O)c4cccn4c4cccnc43)CC2C)c1` (centres undefined): the max response, negative = inhibition is -1.09%. Regarding `Cc1cccc(CSc2nc3ccncc3n2CC(=O)N(C)C2CCCCC2)c1`, the max response, negative = inhibition is -0.866%.
